# Experimental data as given in PubChem BioAssay AID540267 (National Center for Advancing Translational Sciences (NCATS), 2011).
# Out of some 340,000 compounds screened, about 530 (0.16%) were called active. Another 2% or so got no clear call; they are omitted. Rule as the data show it: active = activity change below about -80%; inconclusive = between about -30% and that limit; inactive = weaker than that. What follows is part of a selection rich in actives, with near analogues and random picks from the rest.
# Assay: Small Molecules that selectively kill Giardia lamblia: qHTS;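 also: parasites exposed to compound for two days anaerobically before the ATP read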
# Settings: Giardia lamblia trophozoite viability; at 7.66 µM; active compounds read low
# Summary of the method: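 ATP-content bioluminescence gauges trophozoite survival. Cells (100/well) receive compound and incubate anaerobically for 48 hrs at 37 deg C; detection reagent follows for 15-30 min at room temperature.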
# % is scaled to controls: 0 for no effect and ±100 for the full control effect.
row,SMILES,activity change
1,O=C(NCC1CC1)C1(C(F)(F)F)C/C(=C\CCO)CCCO1 (configuration not stated),-14.8% (inactive)
2,Cc1ccc(SCC(CC(C)C)N2CCN(CCc3ccccc3)CCC2=O)cc1 (configuration not stated),-1.92% (inactive)
3,CC(C)Cn1c(N)c(C(=O)COC(=O)C2CCCN2C(=O)c2cccs2)c(=O)n(C)c1=O (configuration not stated),20.2% (inactive)
4,CCOc1ccc(NC(=O)CN(C)C(=O)Cn2c(=O)cnc3ccccc32)cc1OCC,3.18% (inactive)
5,COC(=O)CCc1ccccc1S(=O)(=O)N(CCC(=O)OC)Cc1ccccc1,9.42% (inactive)
6,O=C(c1cccc(F)c1)N1CCN(c2ccc([N+](=O)[O-])c(N3CCCCC3)c2)CC1,5.61% (inactive)
7,Cc1ccc(Nc2c(-c3ccc(C)s3)nc3ccccn23)cc1,1.31% (inactive)
8,CC/C(=C(/c1ccccc1)c1ccc(OCC[N+](C)(C)C)cc1)c1ccccc1,8.29% (inactive)
9,O=c1onc(-c2c(F)cccc2F)n1-c1ccccc1Cl,-18.5% (inactive)
10,COC(=O)C1=C(C)N(C)C(=O)NC1c1ccc([N+](=O)[O-])o1 (configuration not stated),-87.4% (active)
11,COc1ccc(S(=O)(=O)N2CCN(c3ccc(F)cc3)CC2)cc1-c1noc(C)n1,5.27% (inactive)
12,C/[N+]([O-])=C\c1ccc([N+](=O)[O-])o1,-92.7% (active)
13,C=C1CCN(Cc2ccc(OC)cc2)S(=O)(=O)c2ccccc21,23.9% (inactive)
14,CN(C)Cc1cn(-c2ccccc2)nc1-c1ccccc1,2.86% (inactive)
15,C[C@H](CO)N1C[C@H](C)[C@H](CN(C)C(=O)Nc2ccc(C(F)(F)F)cc2)Oc2c(NC(=O)c3ccncc3)cccc2C1=O,-89.7% (active)
16,CCCCNC(=O)Cn1c(SCc2cccc(Cl)c2)nc2ccncc21,12.3% (inactive)
17,Cc1ccc(-c2nn(-c3ccccc3)cc2C(=O)NC2CCC(O)CC2)cc1 (configuration not stated),4.06% (inactive)
18,Cc1cc(C(=O)N/N=C/c2cc([N+](=O)[O-])cc(C)c2O)n[nH]1,-15.8% (inactive)
19,O=C(c1ccc2nc(N3CCOCC3)sc2c1)N1CCN(c2ccc(Cl)cc2)CC1,-10.4% (inactive)
20,Cc1ccc(C(=O)N2CCN(C3CCCCC3)CC2)s1,2.7% (inactive)
21,NC(=O)c1ncn([C@@H]2O[C@H](CN=C3NS(=O)(=O)c4ccccc43)[C@@H](O)[C@H]2O)n1,-14.2% (inactive)
22,COc1ccc(Br)cc1C1C2C=CCC(C)C2C(=O)N1Cc1ccccc1 (configuration not stated),20% (inactive)
